Inconclusive results are not listed. Activity calls are given as the source filed them. How the source made its calls: active means hit-call score of the fitted dose curve at least 0.9, where 1 is the maximum; inconclusive means response in the unintended direction; inactive means score below 0.9.

As usually defined, the AC50 is the midpoint of the concentration-response curve, whichever way the signal moves.

The subject of the test is turtle Thyroid Hormone Receptor, alpha (TRa), gene 101949057. Nature of the test: ATG_trTRa_XSP2: Attagene TRANS-FACTORIAL Multi-Species (XSP1) HepG2 Assay for turtle Thyroid Hormone Receptor, alpha (TRa) (AID 2283834).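 Further: hits raise reporter mRNA over the DMSO baseline so AC50 marks activators.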 How it is done:
ATG_XSP2_multi-species_TRANS is a cell-based, multiplexed assay created by modifying the existing Attagene TRANS-FACTORIAL system to include a panel of nuclear receptors from some or all the following species: human (Homo sapiens), mouse (Mus musculus), frog (Xenopus laevis), zebrafish (Danio rerio), chicken (Gallus gallus), and turtle (Chrysemys picta). The ECOTOX-FACTORIAL format uses HepG2, a human liver cell line, with measurements taken at 24 hours after chemical dosing in a 24-well plate. Xsp2 included 3 nM 6-alpha-fluorotestosterone and 1.5 nM norgestrel to stimulate the androgen receptor.ATG_trTRa_XSP2 is one of 29 assay components measured or calculated from the ATG_XSP2_multi-species_TRANS assay. It is designed to make measurements of mRNA induction, a form of inducible reporter, as detected with fluorescence intensity signals by Reverse transcription polymerase chain reaction (RT-PCR) and Capillary electrophoresis technology.The assay endpoint ATG_trTRa_XSP2 was analyzed in the positive analysis fitting direction relative to DMSO as the negative control and baseline of activity. Using a type of inducible reporter, measures of mRNA for gain-of-signal activity can be used to understand the reporter gene at the transcription factor-level as they relate to the gene TR. Furthermore, this assay endpoint can be referred to as a primary readout, because this assay has produced multiple assay endpoints where this one serves a reporter gene function. To generalize the intended target to other relatable targets, this assay endpoint is annotated to the nuclear receptor intended target family, where the subfamily is non-steroidal.
Human liver HepG2 cells are transiently transfected with multiple reporter transcription units (MRTUs) in 6-well plates using FuGene 6 reagent (Roche; 3 ml FuGene/1 mg DNA). The MRTU constructs are regulated by a cis-regulating element (promoter). […] A major difference between the CIS and TRANS system is that in CIS activities of endogenous TFs are measured, whereas the TRANS assay evaluates changes in activities of exogenous, chimeric NR-Gal4 proteins. […] At the end of 24 hour incubation, total RNA was isolated using TriZol reagent (Invitrogen). The isolated RNA is then reverse-transcribed using oligo(dT) primer and Mo-MLV reverse transcriptase (Invitrogen) with DNAse I (Ambion) treatment for 30 min. The one-tenth of the produced cDNA was amplified by PCR using Taq DNA polymerase (Invitrogen) and two reporter sequence-specific primers. The PCR products were fluorescently labeled by primer extension with 6-arboxyfluorescein (6-FAM) 5'-labeled reporter sequence-specific primer (2 min at 95 C, 20 s at 68 C and 10 min at 72 C) and these products were digested with 5U of HpaI (New England Biolabs) for 2h at 37 C. The fragments were purified using Qiaquick PCR columns (Qiagen), analyzed on an ABI 3130xL genetic analyzer (Applied Biosystems) with peak positions identified by using a set of X-rhodamine (ROX)-labeled MapMarker1000 molecular weight standards (BioVentures). The raw capillary electrophoresis data was processed using Attagraph software (Attagene).
Turning to `CCCCNC(=O)OCC#CI`, the AC50 is 25.5 µM (active).
In the case of `CCCCOC(=O)c1ccccc1C(=O)OCCCC`, the outcome was inactive.
Same read-out and setting: the entry for `COc1ccc(C(c2ccc(OC)cc2)C(Cl)(Cl)Cl)cc1` is “inactive”; for `CCOP(=S)(OCC)SCn1c(=O)oc2cc(Cl)ccc21` it is “inactive”.
Still for that read-out and setting: the result for `OC(c1ccc(Cl)cc1)(c1cncnc1)c1ccccc1Cl` (centres undefined) reads “inactive”; that for `CCCCC(CC)COC(=O)c1ccccc1C(=O)OCC(CC)CCCC` (centres undefined), “inactive”.
For `CC(C)Oc1cc(-n2nc(C(C)(C)C)oc2=O)c(Cl)cc1Cl`, the half-maximal activity concentration (AC50) is 16.1 µM (active).
As to `COC(=O)N(OC)c1ccccc1COc1ccn(-c2ccc(Cl)cc2)n1`, the outcome was inactive.
The same measure, in the same setting: the entry for `C=CC1(C)OC(=O)N(c2cc(Cl)cc(Cl)c2)C1=O` (centres undefined) is “inactive”.
On to `CC(C)(C)c1ccc(CSc2cnn(C(C)(C)C)c(=O)c2Cl)cc1`, for which the half-maximal activity concentration (AC50) was 0.0534 µM (active).
Regarding `CON(C)C(=O)Nc1ccc(Cl)c(Cl)c1`, the call was inactive.
Same read-out and setting: the entry for `CO/C=C(/C(=O)OC)c1ccccc1Oc1cc(Oc2ccccc2C#N)ncn1` is “inactive”.
For the molecule `COP(=S)(OC)Oc1nc(Cl)c(Cl)cc1Cl`, the result was inactive.
The same measure, in the same setting: the result for `CCCC1COC(Cn2cncn2)(c2ccc(Cl)cc2Cl)O1` (centres undefined) reads “inactive”.
